Only a selection was taken, and hits are over-represented in it overall.
FECH inh = inhibitors of human ferrochelatase | purified FECH, Ni-mesoporphyrin absorbance 550 nm | P22830 | 3.3% of 20,000 active | calls only at 10 µM (by protocol);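 active = enzyme reaction rate more than 3 SD below the solvent-only control wells on the same plate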;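 also: lower slope than DMSO wells means FECH inhibition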
Target sequence (P22830 whole entry, looked up): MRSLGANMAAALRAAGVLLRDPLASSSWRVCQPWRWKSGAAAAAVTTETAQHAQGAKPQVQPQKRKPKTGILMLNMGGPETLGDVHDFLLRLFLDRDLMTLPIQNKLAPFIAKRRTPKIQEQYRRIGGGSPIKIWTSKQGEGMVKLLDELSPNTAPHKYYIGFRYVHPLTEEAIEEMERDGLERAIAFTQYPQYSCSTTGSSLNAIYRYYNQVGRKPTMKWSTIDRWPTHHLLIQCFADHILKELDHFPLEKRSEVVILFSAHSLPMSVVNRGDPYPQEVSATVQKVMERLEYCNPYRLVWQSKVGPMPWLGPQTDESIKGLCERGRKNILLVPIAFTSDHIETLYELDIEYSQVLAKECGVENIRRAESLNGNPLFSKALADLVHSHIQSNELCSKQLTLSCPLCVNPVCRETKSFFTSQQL
Of the large screens only hits and unclear results are named; the others gave an inactive call.

CCCc1nc2nc[nH]n2c(=O)c1NC(=O)Nc1ccc(Br)c(C)c1	FECH inh active
COC(=O)CC1=CC(=O)N(CC(=O)Nc2cccc(C(F)(F)F)c2)c2ccccc2N1	none
COc1ccccc1NC(=O)CN1CCCN(Cc2cccc(F)c2)S1(=O)=O	none
CC(C)CC(=O)Nc1nc2n(n1)C(c1ccc(Cl)cc1)C=C(c1ccc(Cl)cc1)N2 (configuration not stated)	FECH inh active
Cc1ccc(C(=O)NCC(=O)N2CCC(c3nc(-c4ccccc4)no3)CC2)cc1	none
CSc1ccccc1NC(=O)CCC(=O)N(C)C(C)c1ccon1 (configuration not stated)	none
CCOc1ccc(CC(=O)Nc2cc(C)nn2-c2ncnc3c2cnn3-c2ccc(Cl)cc2)cc1	FECH inh active
CC(C)c1ccc2c(c1)-c1ccccc1S(=O)(=O)N2CC(=O)NCCCN1CCOCC1	none
COC(=O)c1ccccc1NC(=O)c1ccc(=O)n(Cc2c(F)cccc2Cl)c1	none
O=C(NCc1ccccn1)c1nc[nH]c1C(=O)NCc1cccnc1	FECH inh active
COc1ccccc1N1CCN(c2nc(SC)nc(-c3ccc(C)cc3)c2C#N)CC1	none
O=C(CN1c2ccc(F)cc2-c2ccccc2S1(=O)=O)Nc1ccccc1C(=O)N1CCCCC1	none
CCc1ccc(N2C(=O)N(Cc3cc(F)cc(F)c3)c3ccccc3S2(=O)=O)cc1	FECH inh active
CN1CCC2(CC1)CN(C(=O)c1ccc(-c3nnn(C)n3)cc1)CCN2C	none
CCCNC(=O)c1ccccc1NC(=O)CN1c2ccc(C(C)C)cc2-c2ccccc2S1(=O)=O	none
CCOC(=O)C1CCN(c2ncc(NS(=O)(=O)c3ccc(OC)cc3)cc2C(=O)O)CC1	none
CCC(CC)C(=O)Nc1cc(C)nn1-c1ncnc2c1cnn2-c1cccc(Cl)c1	FECH inh active
CC(=O)NC1CCN(C(=O)CC(c2ccccc2)c2ccc(F)cc2)CC1 (configuration not stated)	none
COc1ccccc1CN(Cc1cccnc1)C(=O)c1sc(C)nc1C	none
Cc1ccc(CNC(=O)CN2CCCN(Cc3ccc(Cl)cc3)S2(=O)=O)cc1	none
Cc1ccc(NC(=O)C2CCCCC2)cc1OCc1cc(=O)n2cccc(C)c2n1	FECH inh active
Cc1ccc(C(=O)Nc2cc(C)nn2-c2ncnc3c2cnn3-c2cccc(Cl)c2)cc1	none
NS(=O)(=O)c1ccc(NC(=O)c2cc(-c3ccc(Cl)cc3)on2)cc1	FECH inh active
CC(=O)c1ccc(NC(=O)c2nc3ccccc3n(C)c2=O)cc1	none
Cc1nc(NCCSc2cn[nH]n2)cc(C(C)C)n1	none
COc1cccc(Cn2c(CNC(=O)c3ccc(N(C)C)cc3)nc3cccnc32)c1	none
Cc1ccc(CN2CCCN(Cc3c(F)cccc3Cl)S2(=O)=O)cc1	FECH inh active
CCC(C(=O)Nc1cc(C)nn1-c1ncnc2c1cnn2-c1cccc(Cl)c1)c1ccccc1 (configuration not stated)	none
CN1CC(=O)N(CC(=O)NCc2ccccc2)c2ccccc2C1=O	none
C=CCOc1c(Cl)cc(CN(C)C(C)c2ccon2)cc1Cl (configuration not stated)	none
Cc1ccccc1N1C(=O)N(CC(=O)NC2CCCC2)c2ccccc2S1(=O)=O	none
CCOc1ccc(NC(=O)CN2CCCN(Cc3cccc(C)c3)S2(=O)=O)cc1	FECH inh active
O=C(c1ccccc1F)N1CCN(S(=O)(=O)c2cc3c4c(c2)CCN4C(=O)CC3)CC1	none
COc1ccc(OC)c(NC(=O)CN2CCCN(Cc3ccccc3)S2(=O)=O)c1	none
CCc1c(C)nc2ncnn2c1Sc1ccc(NC(=O)C2CC2)cc1	none
O=C(c1csc(S(=O)(=O)NC2CC2)c1)N1CCCC1	none
COc1ccccc1C(=O)Nc1cccc(OCc2cc(=O)n3ccc(C)cc3n2)c1	FECH inh active
O=C(NC1CCCCNC1=O)c1nc[nH]c1C(=O)NCc1ccccn1 (configuration not stated)	none
CCCC(=O)Nc1cc(C)nn1-c1ncnc2c1cnn2-c1cccc(Cl)c1	none
Cc1nc(C(C)NC(=O)COc2ccc(F)cc2)n[nH]1 (configuration not stated)	none
CCC(=O)Nc1cccc(C(=O)NCc2nc(Cc3cccs3)no2)c1	none
Cc1ccc(NC(=O)CN2CCCN(Cc3ccc(Cl)cc3)S2(=O)=O)cc1	none
Cc1ccc(NC(=O)CCNC(=O)c2cccc3ccnn23)cc1	none
Cc1ccc(CN2CCCN(Cc3ccc(F)cc3Cl)S2(=O)=O)cc1	none
CCCNC(=O)C1CCC(Cn2c(=O)c3sccc3n(CC(=O)NC(C)CC)c2=O)CC1 (configuration not stated)	none
CCc1ccc(-n2c(CN3CCN(S(=O)(=O)c4ccc(C)c(C)c4)CC3)nc3cccnc32)cc1	none
Cc1ccccc1-c1nc2nc(CNCc3ccccc3)cc(=O)n2[nH]1	FECH inh active
Cc1cc(C)cc(NS(=O)(=O)c2cc(N3C(=O)CCS3(=O)=O)ccc2C)c1	none
COc1ccc(OC)c(NC(=O)CN2CCCN(Cc3cccc(C)c3)S2(=O)=O)c1	FECH inh active
CCN1CCN(C(=O)c2ccc3oc(=O)n(Cc4ccc(C)cc4)c3c2)CC1	none
CN1CCCC(c2n[nH]c(=O)n2CCc2ccccc2)C1 (configuration not stated)	none
